Reference: ChEMBL document CHEMBL4513216, “Probing the Open Global Health Chemical Diversity Library for Multistage-Active Starting Points for Next-Generation Antimalarials” (ACS Infect Dis, 2020)
Out of some 68,000 compounds screened, about 2,700 (4%) showed an effect of 50% or more. This is one part of a sample in which strong results are shown more often than they occur.

Tested on: Plasmodium berghei
Test: Screen against P. berghei liver stage (PbLuc), transformed with Luciferase, at 2uM
Assay type: functional, HepG2
Conditions: tested at 2 uM

Compound	INHIBITION
O=C(O)C1(n2ccc(-c3ccco3)n2)CCN(Cc2cccnc2)CC1	-30.35%
CCc1c(C)nc2cc(C3CCN(Cc4ccc(F)cc4)C3)nn2c1O (stereo not given)	40.31%
CS(=O)(=O)c1ccc(O[C@H]2COCCN(Cc3ccncc3)C2)cc1	50.91%
CN(C)C(=O)COC1COC2(CCN(c3cnccn3)CC2)C1 (stereo not given)	-16.53%
Cc1noc(C)c1CN1CCC(c2nc3cc(Cl)ccc3o2)CC1	32.43%
O=C(NCC1CCOC1)c1cc(-c2ccc(Cl)cc2)n[nH]1 (stereo not given)	61.07%
CCN(Cc1cnn(C)c1)C[C@H]1CC[C@@H](Cc2ccc(C)nc2)O1	55.84%
Cc1cccc(CN2CCC3(CCC(C(=O)N(C)C)O3)CC2)n1 (stereo not given)	58.4%
Cn1nc2c(cc1=O)CN(Cc1nc(C(C)(C)C)no1)CC2	12.91%
CC(=O)NCCNC(=O)CN1CCOC(Cn2cccn2)C1 (stereo not given)	-21.68%
CS(=O)(=O)N[C@@H]1CCN(Cc2nccs2)[C@H]1Cc1ccncc1	-11.68%
CCOCCC(=O)Nc1cccc(Cl)c1C(N)=O	56.89%
CN(Cc1cn2c(n1)CN(Cc1ccc(F)cc1)CC2)Cc1ccco1	9.98%
Cc1occc1C(=O)N1CCC2(CCN(Cc3nccs3)C2)CC1	-6.15%
Cc1cc2c(=O)n(CCSc3cnn[nH]3)cnc2s1	39.99%
OCC1(Cc2ccc(F)cc2F)CCCN(Cc2ccncc2)C1 (stereo not given)	61.48%
CCc1nc(C)c(CN2CCOC(Cc3ccccc3Cl)C2)[nH]1 (stereo not given)	-26.78%
O=C(NC1CC1)[C@@]12CCO[C@@H]1CCN(Cc1ccc3c(c1)OCO3)C2	-14.64%
CCNC(=O)C1CCN(Cc2ccc(C(=O)Nc3cnns3)cc2)C1 (stereo not given)	29.78%
COCc1cccc(S(=O)(=O)Nc2ncc(C)s2)c1	-2.19%
CC[C@@]1(O)CCN(C(=O)CN(C)Cc2ccc(F)cc2)C[C@H]1O	25.06%
CC1(c2ncc(CN3CCN(c4ncccn4)CC3)cn2)CCCCO1 (stereo not given)	-30.88%

Compound	INHIBITION
COc1ccc(CN2C[C@H]3CCC[C@@H](CN(C)C4CC4)[C@H]3C2)cn1	0.42%
Cc1ccc2c(C)c(C(=O)NCc3csc(N)n3)oc2c1	-27.36%
Cc1cccc(C(C(=O)N(C)CCc2cn[nH]c2)N(C)C)c1 (stereo not given)	67.28%
CCO[C@H]1COC[C@@H]1NC(=O)c1c[nH]nc1C1CCCCC1	-73.93%
NCCO[C@H]1C[C@@H](O)C12CCN(C1Cc3ccccc3C1)CC2	-17.86%
COCC(=O)NCCn1ccc2c(OC)cccc21	50.32%
Cc1cc(N2CCN(Cc3ccccc3)CC(O)C2)nc(N)n1 (stereo not given)	24.44%
COCCCN1C(=O)CC[C@H]2CN(Cc3ncc[nH]3)CC[C@H]21	50.59%
Cc1nc(C)c(C(C)NCc2c(C(C)C)nn(C)c2N(C)C)s1 (stereo not given)	-34.69%
CN1CC(=O)c2sc(NCCc3ccccc3)nc2C1	-24.17%
OC1CCCN(CCNc2ncc(Cl)cc2F)C1 (stereo not given)	-23.46%
CN(Cc1cccs1)c1cc(N2CCCC2CO)ncn1 (stereo not given)	-25.71%
Cc1cc(C(=O)NCCN2CCC(C)CC2)nn1C(C)(C)C	10.1%
Cc1cnn(C2CN(CCOc3ccc(C#N)cc3)C2)c1	-22.06%
COCCOc1ccccc1C(=O)N1CCCCC1c1nccs1 (stereo not given)	45.75%
COc1ccccc1CCNC(=O)N1CCCC(c2nncn2C)C1 (stereo not given)	18.59%
CN(C)c1nccc(N(C)Cc2nc3ccccc3n2C)n1	13.51%
Cc1nc(C)c(C(=O)N2CCc3nnc(C4CCCCN4C)n3CC2)s1 (stereo not given)	26.44%
CCc1nc(N)nc(N2CCCC3(CCN(C)CC3)CC2)c1C	-17.39%
Cc1ccsc1C(=O)N1CCc2ncc(CN(C)C)n2CC1	23.59%
O=C(c1cccnc1)N(CCO)Cc1cc(Br)ccc1F	-12.09%
CNc1nc(N2CCN(Cc3ccsc3)C(CCO)C2)nc2c1CCC2 (stereo not given)	35.43%

Compound	INHIBITION
CCC(CC)C(=O)N1CCOC2(CNC2)C1	58.95%
CCn1c(C)cc(C(=O)N2CCC(Nc3cccnn3)CC2)c1C	56.58%
Cc1cccc(CN2C(=O)C[C@H]3[C@@H]2CCN3CC2CC2)n1	3.86%
CN(Cc1cn2c(n1)CN(CC1CCOC1)CC2)Cc1ccco1 (stereo not given)	-0.38%
CC(C)C(C)(C#N)NC(=O)Cn1cc(-c2ccccc2)cn1 (stereo not given)	-4.26%
CC(Cn1cncn1)NCc1csc2c1CCCC2 (stereo not given)	26.75%
O=C1CC[C@H]2CN(Cc3ncc[nH]3)CC[C@H]2N1CC1CCNCC1	17.37%
CC(=O)Nc1ccc(CNC2CC(=O)N(Cc3cccc(F)c3)C2)cc1 (stereo not given)	-34.5%
O=C(NCCc1ccccc1)N1C[C@@H]2C[C@H](C(=O)N3CCCC3)[C@H](C1)O2	-0.89%
CCc1nc(CN(C)C2CCN(CCn3cccn3)C2)no1 (stereo not given)	51.94%
Fc1cccc(NCc2ncc[nH]2)c1	51.08%
Cc1nccnc1CCC1COCCN1C(=O)CCc1c(C)noc1C (stereo not given)	-12.6%
CCN1CCc2[nH]cnc2C12CCN(c1ccc(Cl)c(C(=O)O)n1)CC2	-3.87%
Cc1cccc(CN2C[C@@H]3COC[C@H](NS(C)(=O)=O)[C@@H]3C2)n1	32.85%
CN(C)CCN1CCC2(CCN(C(=O)c3cccnc3)CC2)C1=O	6.66%
CN1C(=O)CCC12CCC(NC(=O)NCc1cccnc1)CC2 (stereo not given)	-14.64%
CC(C)N1CCC(N2CCOC3(CCCC3)C2)C1=O (stereo not given)	-0.75%
COc1ccc(C(C)NCc2c[nH]nc2C)cc1Br (stereo not given)	-8.5%
c1cc2occc2c(N2CCCC(c3nncn3C3CC3)C2)n1 (stereo not given)	12.62%
CCCc1n[nH]c(C2CN(CCS(=O)(=O)CC)CCO2)n1 (stereo not given)	-5.7%
CCSC(C)c1nc(-c2ccc(C)nn2)no1 (stereo not given)	66.4%
